FBW7 activator: activators of human E3 ligase FBW7. Q969H0. 650,000 compounds, 0.13% hits. normalized activity (activation), % at 26.1 µM. AlphaScreen FBW7–phospho-cyclin E peptide binding, activator screen; in the data active = normalized activity above about 1.9%;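 also: purified mutant Fbw7 with reduced substrate affinity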
GPR151 ag: human GPR151 activation | Q8TDV0 | PathHunter beta-arrestin GPR151 cells, luminescence | activation, % at 11.2 µM | 650,000 compounds, 1% hits; in the data active = activation above about 4.9%
MITF inh: inhibitors of human MITF; O75030; 650,000 compounds, 0.91% hits; AlphaScreen MITF homodimerization, bead proximity signal; AID 1259374; inhibition, % at 2.6 µM; in the data active = inhibition above about 50%
Target sequence (O75030 whole entry, looked up): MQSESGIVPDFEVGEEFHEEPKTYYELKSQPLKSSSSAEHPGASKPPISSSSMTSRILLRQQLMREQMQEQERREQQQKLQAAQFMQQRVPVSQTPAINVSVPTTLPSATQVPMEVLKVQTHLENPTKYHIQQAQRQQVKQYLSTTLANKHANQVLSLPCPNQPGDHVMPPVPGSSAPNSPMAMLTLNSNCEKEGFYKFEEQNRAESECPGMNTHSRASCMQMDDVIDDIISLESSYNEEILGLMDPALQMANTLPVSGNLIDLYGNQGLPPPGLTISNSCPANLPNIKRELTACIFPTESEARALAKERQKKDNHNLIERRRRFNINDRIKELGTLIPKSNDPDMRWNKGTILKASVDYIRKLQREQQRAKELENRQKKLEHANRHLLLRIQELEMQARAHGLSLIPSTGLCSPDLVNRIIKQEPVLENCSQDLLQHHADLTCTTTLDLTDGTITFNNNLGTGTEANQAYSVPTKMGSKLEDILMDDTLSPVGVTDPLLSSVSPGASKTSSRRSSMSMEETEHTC
TEAD-YAP inh: TEAD-YAP interaction inhibition. HEK-TIYL cells, TEAD-Gal4/YAP UAS-luciferase luminescence. inhibition, % at 9.12 µM. 640,000 compounds, 1.4% hits; in the data active = inhibition above about 32%
MITF inh conf: human MITF inhibition, confirmation; shares compounds with MITF inh; AlphaScreen MITF homodimerization, biotin/His-MITF beads; inhibition, % at 2.6 µM; 4,700 compounds, 16% hits;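 active = inhibition above a cutoff derived from the DMSO control wells, cut at about 28% in these data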;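 also: inhibitors lower the bead chemiluminescence by keeping MITF from dimerizing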
AS interf DR: AlphaScreen optical interference, dose response counter-screen; shares compounds with MITF inh; AlphaScreen optical interference counterscreen, cell-free; IC50, µM; 480 compounds, 6% hits; AID 1259373; call rule not given here
AlphaScreen intf2: optically interferes with AlphaScreen signal; LysRS AlphaScreen counterscreen, signal interference, triplicate; 4,700 compounds, 7.6% hits; inhibition, % at 2.6 µM; shares compounds with MITF inh;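 active = inhibition above a cutoff derived from the DMSO control wells, cut at about 30% in these data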
Large screens that a line does not name were inactive (follow-up assays come after a bar, where shown). Hits are enriched below; roughly 3.5% of the tested compounds scored in any of these assays.

COc1ccccc1CNCc1cc(C)ccc1C	none
C[C@@H]1NC(=O)[C@H]2CN(CCc3ccccc3)CCN2C1=O	none
Cc1ccc(OCCCCN2CCNCC2)c([N+](=O)[O-])c1	MITF inh 80 | MITF inh conf inactive | AlphaScreen intf2 inactive
CCN1CCN(CC(=O)NCc2ccccc2OC)CC1	MITF inh 99 | MITF inh conf inactive | AlphaScreen intf2 inactive
O=C(NCc1cccnc1)C(=O)NCc1cccnc1	MITF inh 72.3 | MITF inh conf inactive | AlphaScreen intf2 inactive
CC(C)N(C(=O)Cn1cc(S(=O)(=O)CC(N)=O)c2ccccc21)C(C)C	none
COc1ccc(CNC(=O)c2nc(S(C)(=O)=O)ncc2Cl)cc1	none
CCN(CC)S(=O)(=O)c1ccc(C(=O)NCc2nnc(SCC(=O)N3CCc4ccccc43)n2-c2ccccc2OC)cc1	none
COc1ccc(OC)c(NC(=O)c2cc3ccc(O)cc3oc2=Nc2ccc(C(=O)O)cc2)c1	MITF inh 55.4 | MITF inh conf 79.1 | AS interf DR inactive | AlphaScreen intf2 inactive
CCCn1c(NC(=O)c2cccc(S(=O)(=O)N(C)C(C)C)c2)nc2ccccc21	TEAD-YAP inh 34
O=C(NCC1Cc2cc(-c3cnccn3)ccc2O1)c1cccc(N2CCCC2=O)c1 (configuration not stated)	MITF inh 52 | MITF inh conf inactive | AlphaScreen intf2 inactive
O=C(CN1CCCCCC1)Nc1ccc(N2CCCC2)cc1	MITF inh 53 | MITF inh conf inactive | AlphaScreen intf2 inactive
S=c1[nH]nc(-c2cccnc2)n1/N=C/C=C/c1ccco1	MITF inh 70.8 | MITF inh conf 76.8 | AS interf DR inactive | AlphaScreen intf2 inactive
CCOc1ccc(/C=N/NC(=O)c2ccccc2C)cc1	none
COc1ccc(CN2CCN(CC3CC=CCC3)CC2)cc1OC (configuration not stated)	MITF inh 60.9 | MITF inh conf inactive | AlphaScreen intf2 inactive
COc1ccc(CN2CCN(C(=O)c3ccncc3)CC2)cc1OC	MITF inh 70 | MITF inh conf inactive | AlphaScreen intf2 inactive
CCN1/C(=C/C(=C/c2sc3ccc(Cl)cc3[n+]2CC)C2CC2)Sc2ccc(Cl)cc21	none
CCN1CCN(CCOCCOc2ccccc2-c2ccccc2)CC1	MITF inh 63.8 | MITF inh conf inactive | AlphaScreen intf2 inactive
O=[N+]([O-])c1ccc(Sc2nc3ccccc3s2)cc1	none
CCc1cc(OCCOCCN2CCN(CC)CC2)ccc1Cl	MITF inh 67.7 | MITF inh conf inactive | AlphaScreen intf2 inactive
CCc1sc(NC(=O)CN2CCCC2)nc1-c1ccccc1	none
CN1CCN(Cc2cc(Br)c(O)c3ncccc23)CC1	MITF inh 105, TEAD-YAP inh 84 | MITF inh conf 113 | AlphaScreen intf2 101
COCC(C)N1C(=O)C(CC(=O)Nc2ccccc2)SC1=Nc1ccc(F)cc1F (configuration not stated)	none
O=C(c1cc(Cc2ccccc2)no1)N1CCCC1	MITF inh 53 | MITF inh conf inactive | AlphaScreen intf2 inactive
C=CCc1ccc(OCCCCCN2CCOCC2)c(OC)c1	MITF inh 59 | MITF inh conf inactive | AlphaScreen intf2 inactive
Cc1ccc(NC(=O)CCCCCN2C(=O)c3ccccc3C2=O)cc1	none
Cc1ccc(-c2noc(CCCC(=O)Nc3ccccc3F)n2)cc1	none
CC(=O)Nc1cccc(NC(=O)CSc2ccc(-c3ccccn3)nn2)c1	MITF inh 84 | MITF inh conf 79 | AlphaScreen intf2 100
CN1CCN(c2ncnc3c2cnn3Cc2ccccc2)CC1	none
COc1ccc(S(=O)(=O)N2CCN(Cc3cc(OC)c(OC)c(OC)c3)CC2)cc1	MITF inh 56 | MITF inh conf inactive | AlphaScreen intf2 inactive
O=C1C(=O)N(CC2CCCO2)C(c2ccco2)/C1=C(/O)c1ccc(Cl)cc1 (configuration not stated)	MITF inh 52.7 | MITF inh conf inactive | AlphaScreen intf2 inactive
COCCNCCOc1cccc(Cl)c1Cl	MITF inh 72.1 | MITF inh conf inactive | AlphaScreen intf2 inactive
